Common to all, as to assay type: functional
Test [1] has as its system Plasmodium falciparum. In words: GSK_TCMDC: Inhibition of Plasmodium falciparum 3D7 in whole red blood cells, using parasite LDH activity as an index of growth. Test compounds present at 2uM.
The subject of test [2] is Plasmodium falciparum. In words: GSK_TCMDC: Inhibition of Plasmodium falciparum Dd2 in whole red blood cells, using parasite LDH activity as an index of growth. Test compounds present at 2uM.
The next test has as its system HepG2. In words: GSK_TCMDC: Percent inhibition of human HepG2 cell line. Test compounds present at 10uM.

For the molecule `O=C(/C=C/c1ccc(Cl)c(Cl)c1)NCCCCCN1CCC(C(=O)Nc2ccc(Cl)cc2)CC1`, the values for the Inhibition with Plasmodium falciparum [1], with Plasmodium falciparum [2] and in the test with HepG2 were 100%, 0% and 42%, respectively.
For `Nc1c2ccccc2nc2ccc(-c3ccccc3)cc12`, in that order: 100%, 99% and 100%.
For `CC(=O)CC(=O)N1CCN(c2ccccc2)CC1`, in that order: 85%, 0% and 54%.
For `COc1ccc2nccc([C@@H](O)CN3CCC(NCCc4c[nH]c5ccccc45)CC3)c2c1.O=C(O)C(=O)O`, in that order: 98%, 77% and 0%.
On to `O=C(NC1CCN(Cc2ccccc2O)C1)c1ccc(-c2ccccc2)cc1.O=C(O)C(F)(F)F` (stereo not given), for which the Inhibition turned out to be 99% with Plasmodium falciparum [1], 25% in the test with Plasmodium falciparum [2] and 0% in the test on HepG2.
The like results for `O=c1cc(NC[C@H]2CCC[C@@H]2NC2CCCc3c2[nH]c2ccccc32)[nH]c2ccccc12` (stereo not given in full) were, in that order, 100%, 25% and 6%.
For `CC1=C(C(=O)Nc2cc3cn[nH]c3cc2F)C(c2ccc(Cl)c(NS(C)(=O)=O)c2)CC(=O)N1` (stereo not given), in that order: 88%, 98% and 2%.
For `c1ccc2cc3c(Nc4ccc(N5CCCCCC5)cc4)ccnc3cc2c1`, in that order: 94%, 76% and 10%.
Turning to `O=C(Nc1ccc(C(F)(F)F)cc1)c1cccc(S(=O)(=O)NC2CCN(CC3CCCCC3)C2)c1.O=C(O)C(F)(F)F` (stereo not given), the figures for the Inhibition with Plasmodium falciparum [1], with Plasmodium falciparum [2] and in the test on HepG2 were 98%, 10% and 32%, respectively.
For `OC(CNCc1ccco1)Cn1c2ccc(Br)cc2c2cc(Br)ccc21` (stereo not given), in that order: 92%, 72% and 10%.
For `O=C(Nc1ccc2nc3n(c(=O)c2c1)CCCCC3)C(=O)N1CCC(Cc2ccccc2)CC1`, in that order: 91%, 70% and 12%.
The like results for `Cc1cc(=O)c(C2CCC(c3ccc(Cl)cc3)CC2)c(C)[nH]1` (stereo not given) were, in that order, 88%, 70% and 0%.
In the case of `CCC[C@@H]([C@@H](CC1CCCCC1)C(=O)N[C@H](C(=O)Nc1nccs1)C(C)(C)SCCOCCOCC)N(O)C=O`, the Inhibition in the test on Plasmodium falciparum [1] is given as 100%; with Plasmodium falciparum [2], 97%; in the test with HepG2, 40%.
On to `Cc1cc2ccccc2n1CC(=O)N1CC(C(=O)N2CCCCC2)Oc2ccccc21` (stereo not given), for which the Inhibition is listed as 99% in the test on Plasmodium falciparum [1], 77% in the test with Plasmodium falciparum [2] and 0% with HepG2.
The like results for `Cc1noc(C)c1-c1cccc(CNCc2ccc(-c3ccc(-c4nc5cc(C(F)(F)F)ccc5[nH]4)cc3)cc2)c1.O=C(O)C(F)(F)F` were, in that order, 100%, 97% and 35%.
For `O=C(NC1CCCCN(Cc2ccccc2O)C1)c1ccc(Cl)c(Cl)c1.O=C(O)C(F)(F)F` (stereo not given), in that order: 96%, 96% and 0%.
For `Cc1[nH]c(C)c(-c2ccc(Oc3ccc(O)cc3)cc2)c(=O)c1Cl`, in that order: 91%, 87% and 0%.
In the case of `CCCCNc1cc(NCCCC)c2c(n1)[nH]c1ccccc12`, the Inhibition is reported as 100% in the test with Plasmodium falciparum [1], 94% in the test with Plasmodium falciparum [2] and 13% in the test with HepG2.
The like results for `O=C(O)C(F)(F)F.Oc1ccc(CCNc2nc(NCCOc3cccc4ccccc34)nc(N3CCNCC3)n2)cc1` were, in that order, 96%, 8% and 21%.
The like results for `COc1ccc(Nc2c3ccc(Cl)cc3nc3ccc(OC)cc23)cc1.Cl` were, in that order, 94%, 99% and 14%.
For `CCOc1ccc(-c2nonc2NC(=O)c2ccc(OC(C)C)cc2)cc1OCC`, in that order: 100%, 100% and 13%.
Consider `Cn1c(NC(=O)CCCCCNC(=O)c2ccc(O)c(-c3ccc(Cl)c(Cl)c3)c2)nc2ccccc21`, for which the Inhibition is 100% with Plasmodium falciparum [1], 55% with Plasmodium falciparum [2] and 0% in the test with HepG2.
The like results for `COc1ccccc1CN1CCC(CNC(=O)c2cc(-c3cccc(C(F)(F)F)c3)cs2)C1.O=C(O)C(F)(F)F` (stereo not given) were, in that order, 84%, 1% and 25%.
Take `CCN(CC)CCN(Cc1ccc(-c2ccc(C(F)(F)F)cc2)cc1)C(=O)Cn1c(/C=C/c2ccco2)nc(=O)c2ccccc21.O=C(O)C(O)C(O)C(=O)O`: the Inhibition in the test on Plasmodium falciparum [1] is on record as 94%; in the test with Plasmodium falciparum [2], 86%; in the test with HepG2, 28%.
The like results for `O=C(Nc1ccccc1)N(Cc1ccccc1-c1cccc(CNCc2ccc3c(c2)OCO3)c1)C1CCN(Cc2ccccc2)CC1.O=C(O)C(F)(F)F` were, in that order, 100%, 64% and 35%.
The like results for `Br.CC1(C)N=C(N)N=C(N)N1OCCCOc1cccc(C(=O)O)c1` were, in that order, 94%, 96% and 73%.
For `CC1CCC(C[C@@H](C(=O)N[C@H](C(=O)Nc2nccs2)[C@@H](C)O)[C@H](CCC(F)(F)F)N(O)C=O)CC1` (stereo not given in full), in that order: 95%, 94% and 0%.
Regarding `COc1ccc(S(=O)(=O)N(CC(=O)NN=C(C)c2cccs2)c2cc(C)cc(C)c2)cc1OC`, the values for the Inhibition in the test on Plasmodium falciparum [1], in the test on Plasmodium falciparum [2] and with HepG2 were 97%, 43% and 12%, respectively.
For `O=c1cc(NCCCNCc2[nH]c3cc(Cl)ccc3c2Cl)[nH]c2ccccc12`, in that order: 91%, 1% and 5%.
With `Cc1cc(C)c2ncc(C(=O)O)c(O)c2c1`, the Inhibition in the test on Plasmodium falciparum [1] is listed as 93%; with Plasmodium falciparum [2], 60%; in the test with HepG2 it was 0%.

By Inhibition is commonly meant the change of the read-out against control, counted positive when it falls.

The record behind these values is ChEMBL document CHEMBL1157539, “Thousands of chemical starting points for antimalarial lead identification” (Nature, 2010).
